High-throughput results (PubChem)
Hits are enriched below; roughly 11% of the tested compounds scored in any of these assays.
3T3 cytotox: NIH 3T3 cell cytotoxicity; NIH 3T3 viability, CellTiter-Glo ATP luminescence, 48-72 h; Potency, µM (doses to about 96.7 µM), for inactives: top-dose activity change, negative = cytotoxicity, hits mostly inhibitors; 94,000 tested, 4.3% active; further: nearly all actives have a fitted effect of over 55% in size
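Mouse fibroblast NIH 3T3 cells, 400 per well, received compound via pintool and were incubated for 48 or 72 hr prior to CellTiter-Glo ATP luminescence measurement.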
HEK293 tox: HEK 293 cell cytotoxicity; Potency, µM (highest dose often 115 µM), for the others: at the highest dose activity change, negative = cytotoxicity, most hits filed as inhibitors; HEK 293 viability, ATP luminescence (CellTiter-Glo), 48-72 h; 94,000 tested, 6.6% active; further: nearly all actives have a fitted effect of over 60% in size
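CellTiter-Glo luminescence (cellular ATP) was read after 48 or 72 hr of compound exposure at 37 degree Celsius. Cells were HEK 293 plated at 250 cells/well.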
hNpr1 antagonist: human Npr1 receptor antagonism | HEK293 hNpr1 GloSensor cGMP, ANP-stimulated luminescence | AID 1347048 | P16066 | 76,000 tested, 1.6% active | Potency, µM (top dose mostly 46.3 µM), for the others: top-dose activity change, negative = inhibition, usual class: inhibitors; calls by dose curve; further: nearly all actives have a fitted effect of over 60% in size
Target sequence (P16066 whole entry, looked up): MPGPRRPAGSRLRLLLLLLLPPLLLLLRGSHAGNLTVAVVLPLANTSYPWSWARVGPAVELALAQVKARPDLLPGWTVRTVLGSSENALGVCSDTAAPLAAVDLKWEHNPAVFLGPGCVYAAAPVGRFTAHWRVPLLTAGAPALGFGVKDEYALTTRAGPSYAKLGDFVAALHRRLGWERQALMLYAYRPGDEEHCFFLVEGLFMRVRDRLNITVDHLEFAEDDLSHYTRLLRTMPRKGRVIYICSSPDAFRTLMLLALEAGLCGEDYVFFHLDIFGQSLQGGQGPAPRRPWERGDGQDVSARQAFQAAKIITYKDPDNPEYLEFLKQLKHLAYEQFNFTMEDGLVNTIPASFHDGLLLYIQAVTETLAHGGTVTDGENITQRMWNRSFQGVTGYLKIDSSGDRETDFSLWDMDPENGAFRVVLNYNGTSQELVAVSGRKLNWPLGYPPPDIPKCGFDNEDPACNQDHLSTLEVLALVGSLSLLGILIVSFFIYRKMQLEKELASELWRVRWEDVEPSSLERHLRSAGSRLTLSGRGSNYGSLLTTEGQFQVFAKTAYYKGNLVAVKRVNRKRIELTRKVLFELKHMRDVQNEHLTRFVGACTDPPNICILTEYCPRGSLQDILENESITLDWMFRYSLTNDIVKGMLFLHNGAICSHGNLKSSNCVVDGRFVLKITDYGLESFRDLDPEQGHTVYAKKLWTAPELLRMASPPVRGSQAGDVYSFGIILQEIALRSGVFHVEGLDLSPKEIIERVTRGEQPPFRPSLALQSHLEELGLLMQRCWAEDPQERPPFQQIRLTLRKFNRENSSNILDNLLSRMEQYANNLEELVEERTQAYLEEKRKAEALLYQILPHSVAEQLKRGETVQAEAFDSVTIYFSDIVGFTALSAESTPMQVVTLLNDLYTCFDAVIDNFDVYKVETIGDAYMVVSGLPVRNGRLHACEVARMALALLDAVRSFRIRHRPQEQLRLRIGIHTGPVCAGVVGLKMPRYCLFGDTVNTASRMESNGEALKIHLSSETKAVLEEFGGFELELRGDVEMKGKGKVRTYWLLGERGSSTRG
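HEK293 cells stably expressing human Npr1 and cGMP GloSensor pGS-40F, loaded 2 h with 2% GloSensor reagent, given compound 30 min at room temperature. Luminescence read before and 20 min after 0.1 nM hNppA.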
Luciferase inh: blocks purified firefly luciferase enzyme activity; P08659; purified P. pyralis luciferase, luminescence, biochemical; Potency, µM (doses to about 115 µM), most hits filed as inhibitors; 76,000 tested, 2.5% active; further: nearly all actives have a fitted effect of over 65% in size
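FLuc 10nM, D-luciferin 10uM, ATP 10uM, Mg acetate 10mM, Tris acetate pH 7.5, Tween/BSA; cpd qHTS; enzyme added last; CCD luminescence.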
Starred values were filed as active, the others as inactive; [ ] = dose if it differs, or a comment. Unless noted, the call rests on the fitted dose curve; in most records, active means well fitted curve in the direction sought with a large enough effect; inconclusive means small, poorly fitted or top-dose-only effect, or another doubt; inactive means no such curve, though single readings can be large; an effect the other way counts as inactive or inconclusive. On the % scale 0 is the no-effect control and ±100 the full control effect; potency means the concentration at half of the fitted maximal effect.

`Cc1ccc(CN2CCOC[C@H](Oc3ccc(C(F)(F)F)cc3)C2)cc1` gave 3T3 cytotox 79.4µM*, HEK293 tox 100µM*, hNpr1 antagonist -17.2%[70.6 µM] and Luciferase inh inactive.
`CNC(=O)c1cc(-c2cnc(OC)nc2)cc2c1OCCN2Cc1cccnc1` gave 3T3 cytotox inconclusive, HEK293 tox 2.2%[172 µM], hNpr1 antagonist -1.3%[70.6 µM] and Luciferase inh inactive.
O=C(O)c1cccc(-c2n[nH]c3c2CC(=O)N(CC2CCOCC2)C3)c1 was read as 3T3 cytotox inconclusive, HEK293 tox inactive, hNpr1 antagonist 4.9%[70.6 µM] and Luciferase inh inactive.
Screening COCCCN1CC2(CCN(C(=O)c3ccccc3N(C)C)CC2)CC1=O returned 3T3 cytotox -1.8%, HEK293 tox -2.6%, hNpr1 antagonist 0.8% and Luciferase inh inactive.
COc1cccc(-c2cn3cc(C(=O)NCc4cccs4)nc3s2)c1 was read as 3T3 cytotox -3.3% and HEK293 tox -0.7%.
Cc1ccc(-c2cc3c(=O)n(CCNC(=O)Cc4cccc(F)c4)ccn3n2)cc1C was read as 3T3 cytotox inconclusive, HEK293 tox -17.7%, hNpr1 antagonist inconclusive and Luciferase inh 3.55µM*.
Screening CS(=O)(=O)c1ccc(O[C@H]2COCCN(Cc3ccc(-c4ccccc4)cc3)C2)cc1 returned 3T3 cytotox inconclusive, HEK293 tox 25.1µM*, hNpr1 antagonist inconclusive and Luciferase inh inactive.
Screening CN(C)Cc1cc(C[C@@H]2C[C@H](NCc3ccccc3O)C2(C)C)no1 returned 3T3 cytotox inconclusive, HEK293 tox 56.2µM*, hNpr1 antagonist -1.0%[70.6 µM] and Luciferase inh inactive.
`COc1ccc(C(C)NC(=O)c2noc(-c3ccccc3F)n2)cc1OC` (centres undefined) gave 3T3 cytotox inconclusive, HEK293 tox -23.8%, hNpr1 antagonist -15.6% and Luciferase inh inactive.
CN1C[C@@H](NC(=O)c2ccc3c(c2)OCO3)C[C@H]1c1nc(-c2ccc3ccccc3c2)no1 was read as 3T3 cytotox inconclusive, HEK293 tox 79.4µM*, hNpr1 antagonist -18.9% and Luciferase inh inactive.
Screening NCC1Cn2cccc2CN1Cc1ccccc1 (centres undefined) returned 3T3 cytotox inconclusive, HEK293 tox inconclusive, hNpr1 antagonist 2.8% and Luciferase inh inactive.
Cc1cc(C)c(CNC(=O)c2nc(-c3cccc(C(F)(F)F)c3)cc3[nH]ccc23)c(=O)[nH]1 was read as 3T3 cytotox inconclusive, HEK293 tox 39.8µM*, hNpr1 antagonist -15.8% and Luciferase inh inactive.
CCc1cccc2c(C(CC(=O)NCc3ccc(F)cc3)c3cccc(OC)c3OC)c[nH]c12 (centres undefined) was read as 3T3 cytotox inconclusive, HEK293 tox inconclusive, hNpr1 antagonist -0.2% and Luciferase inh inactive.
For O=C(c1cccc(Cl)c1)N1CCN(c2cc(-c3ccccc3)[nH]n2)CC1 the results were 3T3 cytotox inconclusive, HEK293 tox 44.7µM*, hNpr1 antagonist -22.1% and Luciferase inh inactive.
COc1ccc(C(=O)N2CCc3nc(C(C)C)nc(-c4ccc(OC)cc4)c3CC2)cc1 was read as 3T3 cytotox inconclusive, HEK293 tox inconclusive, hNpr1 antagonist 3.4% and Luciferase inh inactive.
`COc1ccc(NC(=O)Nc2cccn3nc(C(C)C)nc23)cc1` gave 3T3 cytotox inconclusive, HEK293 tox inconclusive, hNpr1 antagonist -12.3% and Luciferase inh 44.7µM*.
Cc1nc(-c2ccc(F)cc2)n(CC(=O)Nc2cc(F)ccc2F)c(=O)c1CCO was read as 3T3 cytotox -14.6%, HEK293 tox inconclusive, hNpr1 antagonist -8.6% and Luciferase inh inactive.
Screening COc1ccccc1-c1cc(C(=O)N2CCOCC2)nn2cccc12 returned 3T3 cytotox -6.9% and HEK293 tox -11.8%.
Screening COc1ccccc1CN1CC[C@H](c2nnc(Cc3c[nH]c4ccccc34)o2)C1 returned 3T3 cytotox inconclusive, HEK293 tox 89.1µM*, hNpr1 antagonist -0.8%[70.6 µM] and Luciferase inh inactive.
`COc1ccc(CN2CCC(N3Cc4cnc(C)n4C3=O)CC2)cc1` gave 3T3 cytotox -17.8%[138 µM], HEK293 tox inconclusive, hNpr1 antagonist 0.0%[70.6 µM] and Luciferase inh inactive.
`CC(C)(Oc1nn(Cc2cccc(Cl)c2)c2ccccc12)C(=O)NCCN1CCOCC1` gave 3T3 cytotox inconclusive, HEK293 tox 50.1µM*, hNpr1 antagonist -20.7% and Luciferase inh inactive.
`CCCN1CCCC12Cc1ccccc1CN(C(=O)CC)C2` (centres undefined) gave 3T3 cytotox 4.7% and HEK293 tox -10.8%.
For Cc1ccc(-c2cnc3n[nH]c(-c4ccccc4)c3n2)cc1 the results were 3T3 cytotox inconclusive, HEK293 tox 31.6µM*, hNpr1 antagonist -14.1%[70.6 µM] and Luciferase inh inactive.
Screening COc1ccc(CCN2CCC3(C2)C(=O)N(C)C(=O)N3C)cc1 (centres undefined) returned 3T3 cytotox -24.2% and HEK293 tox -10.3%.
Cc1ccsc1-c1[nH]nc2ncc(-c3ccc(F)cc3)nc12 was read as 3T3 cytotox inconclusive, HEK293 tox 70.8µM*, hNpr1 antagonist -9.9%[70.6 µM] and Luciferase inh inactive.
Cc1cccc(-c2nocc2CCC(=O)O)c1 was read as 3T3 cytotox -7.7%, HEK293 tox -2.3%, hNpr1 antagonist -0.5% and Luciferase inh inconclusive.
Cc1ccc(-c2cc(N3CCCN(C(=O)c4ccccc4F)CC3)n[nH]2)cc1C was read as 3T3 cytotox inconclusive, HEK293 tox 28.2µM*, hNpr1 antagonist -24.0% and Luciferase inh inactive.
For CN(Cc1ccc(-c2ccccc2)cc1)C(=O)C1CC1 the results were 3T3 cytotox inconclusive, HEK293 tox inconclusive, hNpr1 antagonist inconclusive and Luciferase inh 50.1µM*.
`Clc1ccc(-c2cnc([C@@H]3COCCN3Cc3cnc[nH]3)[nH]2)cc1` gave 3T3 cytotox -17.5%[138 µM], HEK293 tox -21.8%[172 µM], hNpr1 antagonist 2.9%[70.6 µM] and Luciferase inh inactive.
For COc1ccc(CC(=O)N2CCCN(c3cc(-c4ccc(Cl)cc4)[nH]n3)CC2)cc1 the results were 3T3 cytotox inconclusive, HEK293 tox 39.8µM*, hNpr1 antagonist inconclusive and Luciferase inh inactive.
COc1ccc(C(=O)N[C@@H]2CCC[C@@H]2C(=O)N2CCN(c3cc(C)ccc3C)CC2)cn1 was read as 3T3 cytotox inactive, HEK293 tox inactive, hNpr1 antagonist -4.7% and Luciferase inh inactive.
COc1ccc(CN2CC3(CCN(C(=O)c4cc(-c5ccc(F)cc5)n[nH]4)CC3)C2=O)cc1 was read as 3T3 cytotox inconclusive, HEK293 tox 89.1µM*, hNpr1 antagonist -14.7% and Luciferase inh inactive.
`COCCN1Cc2nc(-c3cnn(Cc4ccccc4)c3)ccc2OCC1=O` gave 3T3 cytotox 44.7µM*, HEK293 tox inconclusive, hNpr1 antagonist -18.1%[70.6 µM] and Luciferase inh inactive.
`CC1CCc2nn3ccn(CC(=O)Nc4ccccc4)c(=O)c3c2C1` (centres undefined) gave 3T3 cytotox -15.4%, HEK293 tox -20.6%, hNpr1 antagonist -4.0% and Luciferase inh inactive.
